Screening data: PubChem, Buhrlage Lab, Dana-Farber Cancer Institute and Novartis Institutes for BioMedical Research (Cambridge, Mass)
The list is not random: actives were taken first. Their share in the collection is about 9.2%.
USP7 inh = inhibitors of human USP7 deubiquitinase; Q93009; purified USP7, Ub-rhodamine cleavage fluorescence; inhibition, % at 20 µM; 0.3% of 47,000 active; AID 1645854
UCHL1 inh = blocks human UCHL1 ubiquitin-rhodamine cleavage; P09936; AID 1645859; purified UCHL1, Ub-rhodamine cleavage fluorescence; inhibition, % at 20 µM; 0.2% of 47,000 active
USP10 inh = inhibitors of human USP10 deubiquitinase; inhibition, % at 20 µM; 1.1% of 47,000 active; Q14694; AID 1645856; purified USP10, Ub-rhodamine fluorescence, 60 min
OTUD3 block = inhibitors of human OTUD3 deubiquitinase. purified OTUD3, Ub-rhodamine fluorescence, 2 h. inhibition, % at 25 µM. 0.7% of 47,000 active. AID 1645858
USP8 block = blocks human USP8 ubiquitin-rhodamine cleavage; inhibition, % at 20 µM; 4.2% of 47,000 active; P40818; purified USP8, Ub-rhodamine cleavage fluorescence, 30 min; AID 1645853
USP17 inh = inhibitors of human USP17 deubiquitinase; AID 1645855; inhibition, % at 50 µM; A8MUK1; purified USP17, Ub-rhodamine cleavage fluorescence, 3 h; 6.5% of 47,000 active
A number is an active result; . = inactive; / = not tested or not shown. Rule as the data show it: active = inhibition above about 30%; inactive = the rest.

SMILES	USP7 inh	UCHL1 inh	USP10 inh	OTUD3 block	USP8 block	USP17 inh
CCOc1ccccc1C(=O)N1C[C@H]2NC(=O)c3ccccc3C(=O)[C@@]2(C)C1	.	.	.	.	.	.
O=C(Nc1ccc2c(c1)OCO2)c1[nH]nc2c1CCc1ccccc1-2	.	.	.	.	85	66
COc1ccc(-c2ocnc2C(=O)Nc2cc(F)ccc2F)cc1	.	.	.	.	.	.
O=C(c1cc(-c2ccccc2)n[nH]1)N1CCC(Nc2cccnc2)C1 (configuration not stated)	.	.	.	.	58	.
CN1C(=O)OC[C@@H]2CCN(C(=O)Nc3cccc(F)c3)C[C@H]21	.	.	.	.	.	.
O=C(NCc1ccc2c(c1)OCO2)c1[nH]nc2c1CCc1ccccc1-2	.	.	.	.	41	60
CNC(=O)c1c2n(c3ncccc13)CC(C)N(C(=O)c1ccc(O)cc1)C2 (configuration not stated)	.	.	.	.	.	.
O=C(c1cc(-c2ccncc2)n[nH]1)N1CCC(C(=O)N2CC=C(c3ccccc3)CC2)CC1	.	.	.	.	.	64
O=C(Cn1c(COc2ccccc2)nc2ccccc21)Nc1cc(Cl)ccc1Cl	.	.	.	.	55.5	.
O=C(Cn1c(=O)n(CC(=O)NC2CCCC2)c(=O)c2ccccc21)Nc1ccc(F)cc1	.	.	.	41.3	37.3	67.1
CC(=O)Nc1ccc(-n2cnc(C(=O)NCc3ccc(F)cc3)c2)nc1	.	.	.	.	.	.
Cc1cc(NS(=O)(=O)c2ccc(NC(=O)COc3ccc(Cl)cc3)cc2)no1	.	.	.	.	.	.
CCCn1cnc2cc(-c3noc(CNC(=O)c4cccs4)n3)ccc21	.	.	.	.	33	.
CCc1ccc(-c2cc(C(=O)NCc3ccccc3OC)c3cc(Br)ccc3n2)cc1	.	.	.	.	.	.
Cc1ccc2oc(=O)c(S(=O)(=O)N3CCCCC3)cc2c1	.	.	.	.	.	61.4
CC(=O)c1cccc(NS(=O)(=O)c2ccc(-c3cc(C)no3)s2)c1	.	.	.	.	.	.
O=S(=O)(Nc1ccccn1)c1ccc(N2CCC(Cc3ccccc3)CC2)nc1	.	.	.	.	.	.
COc1ccc(C(=O)c2nnn(-c3ccc(OC(F)(F)F)cc3)c2C)cc1	.	.	.	.	33	.
CCN(CC)c1cc(-n2nc(-c3ccccc3)cc2-c2ccccc2)ncn1	.	.	.	.	.	.
O=C(NC1CCCCC1)N1CCc2[nH]cnc2C1c1ccncc1 (configuration not stated)	.	.	.	.	.	.
CC1(C(=O)NCc2ccc(F)cc2)Cn2nc(-c3ccco3)cc2C(=O)N1c1ccc2c(c1)OCCO2 (configuration not stated)	.	.	.	.	61.4	37.2
O=S(=O)(c1ccccc1)N1CCC(Nc2cccnc2)C1 (configuration not stated)	.	.	.	.	.	.
COC(=O)c1ccc(C2c3[nH]c4ccccc4c3C[C@H]3C(=O)N(c4ccccc4C(=O)OC)C(=O)N23)cc1 (some centres not stated)	.	.	.	.	.	.
COc1ccc2nc(C(=O)NC3CCCCCC3)cn2n1	.	.	.	.	.	.
Cc1ccc(NC(=O)Cn2c(-c3nc(C)no3)cccc2=O)c(C)c1	.	.	.	.	.	/
SMILES	USP7 inh	UCHL1 inh	USP10 inh	OTUD3 block	USP8 block	USP17 inh
O=C(c1ccccc1)N1CCN(C(=O)c2cc(-c3cccnc3)n[nH]2)CC1	.	.	.	.	.	.
O=C(COc1ccc(-n2cnnn2)cc1)Nc1cc(Cl)ccc1Oc1ccccc1	.	.	.	.	.	.
O=C(Oc1ccc(F)cc1)c1cc(-c2ccc3c(c2)OCCO3)on1	.	.	.	.	55	.
O=C(Cn1ncc2cc([N+](=O)[O-])ccc21)N1CCc2ccccc21	.	.	.	.	.	.
COc1ccc(-c2cc3nc([C@H](C)NC(=O)Cc4cccc(F)c4)nn3cn2)cc1	52.2	37.8	.	.	.	36.8
Cc1c(Cc2ccccc2)c(=O)oc2cc3occ(-c4ccc5ccccc5c4)c3cc12	.	.	.	.	.	32
COc1cc(OC)c(NC(=O)Cn2c(=O)n(Cc3ccccc3Cl)c(=O)c3cc(OC)c(OC)cc32)cc1Cl	.	.	35.5	.	.	.
CNc1nc(C2CCN(C(=O)C3(c4cccc(C)c4)CCOCC3)C2)nc2c1CCN(C)C2 (configuration not stated)	.	.	.	.	37.3	/
COc1ccc(-c2cc(C(=O)Nc3ccccc3F)on2)cc1	.	.	.	.	.	42
Cc1nn(C2CCS(=O)(=O)C2)c2ncc(C(=O)c3cc(F)ccc3O)cc12 (configuration not stated)	.	.	.	.	.	.
